Test [1] in a line: ATG_Sox_CIS: Attagene CIS-FACTORIAL HepG2 Assay for human SRY-box transcription factor (SOX) (AID 2282960). Conditions: HepG2 Attagene cis-factorial SOX reporter, mRNA; actives raise or lower the signal. In short, it runs like this: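 HepG2, cis reporter units, 24 h exposure. Reporter mRNA: RT-PCR → FAM labelling → HpaI → CE fluorescence. Bidirectional fit vs DMSO.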
The target in test [2] is Transcription factor Sp1 (Homo sapiens) (UniProt P08047). In words: ATG_Sp1_CIS: Attagene CIS-FACTORIAL HepG2 Assay for human Specificity Protein 1 (Sp1) (AID 2282961). Conditions: HepG2 Sp1 cis-reporter transcription, actives raise or lower the signal. In short, it runs like this:
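Liver-derived HepG2 cells, cis-element reporter library, 24 h treatment; RNA isolated, cDNA amplified with reporter-specific primers, FAM-labeled fragments sized on capillary analyzer. DMSO baseline, bidirectional curve fit.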

Test [3] in a line: ATG_SREBP_CIS: Attagene CIS-FACTORIAL HepG2 Assay for human Sterol Regulatory Element Binding (SREBP) (AID 2282962). Conditions: HepG2 Attagene cis-factorial SREBP reporter, mRNA; actives raise or lower the signal. In short, it runs like this:
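Readout: fluorescent reporter-transcript peaks resolved by capillary electrophoresis after RT-PCR. Cells were human HepG2 carrying transfected cis-promoter reporter constructs, dosed for 24 h. Gain or loss of signal was fitted against DMSO controls.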

The target in test [4] is Signal transducer and activator of transcription 3 (Homo sapiens) (UniProt P40763). In words: ATG_STAT3_CIS: Attagene CIS-FACTORIAL HepG2 Assay for human Signal Transducer and Activator of Transcription 3 (STAT3) (AID 2282963). Conditions: HepG2, Attagene cis-factorial STAT3 reporter transcription; actives raise or lower the signal. In short, it runs like this:
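Readout: fluorescent reporter mRNA fragments resolved by capillary electrophoresis. Setup: HepG2 transfected with MRTUs reporting endogenous transcription-factor activity, dosed 24 h. Gain or loss of signal fitted bidirectionally against DMSO control.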

A short description of test [5]: ATG_TA_CIS: Attagene CIS-FACTORIAL HepG2 Assay for human TA Basal Promoter (AID 2282964). Conditions: HepG2 Attagene CIS-factorial TA basal promoter reporter; actives raise or lower the signal. In short, it runs like this: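 Steps: transfect HepG2 with MRTUs; dose 24 h; isolate RNA, DNase-treat, reverse-transcribe; PCR and FAM-label reporter cDNA; digest with HpaI 2h at 37 C; run capillary electrophoresis. Activity fitted both directions against DMSO.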

A short description of test [6]: ATG_TCF_b_cat_CIS: Attagene CIS-FACTORIAL HepG2 Assay for human T-Cell-Factor with beta-catenin (TCF/b-cat) (AID 2282965). The conditions noted are these: HepG2 TCF/beta-catenin cis-reporter transcription, actives raise or lower the signal. In short, it runs like this: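 Cells of the HepG2 line carry transiently transfected reporter units whose promoters respond to endogenous factors. Twenty-four hours post-dosing, reporter mRNA induction is measured by fluorescent RT-PCR and capillary electrophoresis, with DMSO as baseline.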

Test [7] in a line: ATG_TAL_CIS: Attagene CIS-FACTORIAL HepG2 Assay for human TAL Basal Promoter (AID 2282966).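 Note: background control endpoint measuring basal TAL promoter reporter mRNA not a specific factor.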 The conditions noted are these: HepG2 Attagene cis-factorial TAL promoter reporter; actives raise or lower the signal. In short, it runs like this: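 Transiently transfected HepG2 (cis-regulated reporter units), 24 h treatment, mRNA read by fluorescent CE after RT-PCR; bidirectional fit, DMSO baseline.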

Test [8] in a line: ATG_TGFb_CIS: Attagene CIS-FACTORIAL HepG2 Assay for human Transforming Growth Factor (TGF) (AID 2282967). The conditions noted are these: HepG2 Attagene CIS TGFb reporter, mRNA transcription; actives raise or lower the signal. In short, it runs like this:
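Cells were dosed for 24 hours, after which total RNA was reverse-transcribed and reporter sequences amplified, labeled and sized by capillary electrophoresis. Activity was fitted in both directions against DMSO.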

The nature of test [9]: ATG_VDRE_CIS: Attagene CIS-FACTORIAL HepG2 Assay for human Vitamin D Receptor Element (VDRE) (AID 2282968). The conditions noted are these: HepG2 VDRE cis-reporter transcription, actives raise or lower the signal. In short, it runs like this: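 Transient MRTU transfection of HepG2, 24 h compound exposure. Readout: reporter transcripts via RT-PCR and capillary electrophoresis, fluorescence. Bidirectional fit vs DMSO.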

The target in test [10] is Estrogen receptor (Homo sapiens) (UniProt P03372). In words: ATG_ERa_TRANS: Attagene TRANS-FACTORIAL HepG2 Assay for human Estrogen Receptor alpha (ERa) (AID 2282970; active = hit-call score of the fitted dose curve at least 0.9, where 1 is the maximum). The conditions noted are these: HepG2 Attagene TRANS ERa GAL4 reporter, mRNA. In short, it runs like this: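 One of 30 multiplexed endpoints from a HepG2 TRANS system, this one reports ERa-Gal4-driven reporter mRNA. Transcripts were quantified 24 hours post-dosing by fluorescent RT-PCR and capillary electrophoresis, with activity scored as induction over DMSO.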

The target of test [11] is X-box-binding protein 1 (Homo sapiens) (UniProt P17861). Briefly: ATG_Xbp1_CIS: Attagene CIS-FACTORIAL HepG2 Assay for human X-box Binding Protein 1 (XBP1) (AID 2282972). The conditions noted are these: HepG2 XBP1 cis-element reporter, Attagene multiplex; actives raise or lower the signal. In short, it runs like this: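 Read-out: fluorescent reporter mRNA fragments resolved by capillary electrophoresis after RT-PCR. Human HepG2 liver cells carried transfected cis-promoter reporter units and were exposed to chemicals for 24 hours. Gain or loss of signal fitted relative to DMSO baseline.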

Test [12] can be described thus: ATG_M_19_TRANS: Attagene TRANS-FACTORIAL HepG2 Assay for M19 Transcription Factor (Internal Marker) (AID 2282974; active = hit-call score of the fitted dose curve at least 0.9, where 1 is the maximum). The conditions noted are these: HepG2 Attagene TRANS-FACTORIAL M19 internal marker reporter. In short, it runs like this: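 Transfected HepG2 (GAL4-UAS MRTUs), 24 h compound, TriZol RNA, DNase-treated RT, reporter PCR, FAM label, HpaI digest, CE fluorescence; gain vs DMSO.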

Test [13] in a line: ATG_GAL4_TRANS: Attagene TRANS-FACTORIAL HepG2 Assay for GAL4 (Internal Marker) (AID 2282976; active = hit-call score of the fitted dose curve at least 0.9, where 1 is the maximum). The conditions noted are these: HepG2 Attagene TRANS GAL4 internal marker reporter. In short, it runs like this: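 HepG2 cells transiently transfected with multiplexed GAL4-UAS reporter constructs were dosed for 24 h. Reporter mRNA was measured by RT-PCR, 6-FAM primer extension, HpaI digestion and capillary electrophoresis, and gain of signal was fitted relative to DMSO.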

For test [14], the target named is Glucocorticoid receptor (Homo sapiens) (UniProt P04150). In words: ATG_GR_TRANS: Attagene TRANS-FACTORIAL HepG2 Assay for human Glucocorticoid Receptor (GR) (AID 2282978; active = hit-call score of the fitted dose curve at least 0.9, where 1 is the maximum;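 note: activators score as hits since higher reporter transcript over DMSO is fitted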). Conditions: HepG2 Attagene TRANS GR reporter, mRNA transcription. In short, it runs like this: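 After 24 h incubation with test chemical, transfected HepG2 cells were lysed for RNA; reporter cDNA was amplified, FAM-labelled, HpaI-digested and sized on a capillary analyser. Signal gain relative to DMSO was scored.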

In test [15] the target is Oxysterols receptor LXR-alpha (Homo sapiens) (UniProt Q13133). In words: ATG_LXRa_TRANS: Attagene TRANS-FACTORIAL HepG2 Assay for human Liver X Receptor alpha (LXRa) (AID 2282980; active = hit-call score of the fitted dose curve at least 0.9, where 1 is the maximum). Conditions: HepG2 Attagene TRANS reporter, LXRa transactivation. In short, it runs like this: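 HepG2 cells were transiently transfected with multiplexed reporter units driven by chimeric LXRa–GAL4 fusion proteins, then dosed for 24 h. Reporter mRNA was quantified by RT-PCR, fluorescent labelling and capillary electrophoresis; gain of signal fitted against DMSO baseline.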

Test [16] concerns the target Oxysterols receptor LXR-beta (Homo sapiens) (UniProt P55055). In words: ATG_LXRb_TRANS: Attagene TRANS-FACTORIAL HepG2 Assay for human Liver X Receptor beta (LXRb) (AID 2282981; active = hit-call score of the fitted dose curve at least 0.9, where 1 is the maximum). The conditions noted are these: HepG2 Attagene TRANS GAL4-LXRb reporter, mRNA. In short, it runs like this: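 Readout: fluorescent reporter mRNA fragments resolved by capillary electrophoresis after RT-PCR. System: transiently transfected human HepG2, exogenous LXRb-Gal4 chimera driving GAL4-UAS reporter, 24 h dosing. Activity fitted upward against DMSO baseline.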

The structures appear in SMILES notation. Results filed as inconclusive are left out. Activity calls are given as the source filed them. Rule for the calls, unless noted: active = hit-call score of the fitted dose curve at least 0.9, where 1 is the maximum; inactive = score below 0.9.

Chain of Signal transducer and activator of transcription 3 (Homo sapiens) (P40763 whole entry, looked up, the tested form may be a part): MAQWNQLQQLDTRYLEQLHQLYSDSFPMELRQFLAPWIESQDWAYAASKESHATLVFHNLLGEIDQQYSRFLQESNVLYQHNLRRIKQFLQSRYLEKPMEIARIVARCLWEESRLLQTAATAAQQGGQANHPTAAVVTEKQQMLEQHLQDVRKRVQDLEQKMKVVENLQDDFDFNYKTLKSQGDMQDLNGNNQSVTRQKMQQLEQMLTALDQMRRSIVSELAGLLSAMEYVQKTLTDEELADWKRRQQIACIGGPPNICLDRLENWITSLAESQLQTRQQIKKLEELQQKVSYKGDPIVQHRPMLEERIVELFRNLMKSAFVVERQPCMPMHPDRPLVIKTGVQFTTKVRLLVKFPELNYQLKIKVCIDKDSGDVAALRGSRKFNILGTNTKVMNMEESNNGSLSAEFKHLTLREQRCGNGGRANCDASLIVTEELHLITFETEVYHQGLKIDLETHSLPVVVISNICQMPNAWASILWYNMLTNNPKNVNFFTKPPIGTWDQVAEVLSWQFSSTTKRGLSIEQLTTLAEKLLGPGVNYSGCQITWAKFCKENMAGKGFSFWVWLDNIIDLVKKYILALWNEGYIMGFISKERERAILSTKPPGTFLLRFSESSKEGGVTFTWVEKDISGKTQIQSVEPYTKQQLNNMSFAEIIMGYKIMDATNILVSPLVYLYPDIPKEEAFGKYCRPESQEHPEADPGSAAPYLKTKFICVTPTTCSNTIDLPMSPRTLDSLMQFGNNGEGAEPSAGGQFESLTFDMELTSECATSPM
Chain of Oxysterols receptor LXR-beta (Homo sapiens) (P55055 whole entry, looked up, the tested form may be a part): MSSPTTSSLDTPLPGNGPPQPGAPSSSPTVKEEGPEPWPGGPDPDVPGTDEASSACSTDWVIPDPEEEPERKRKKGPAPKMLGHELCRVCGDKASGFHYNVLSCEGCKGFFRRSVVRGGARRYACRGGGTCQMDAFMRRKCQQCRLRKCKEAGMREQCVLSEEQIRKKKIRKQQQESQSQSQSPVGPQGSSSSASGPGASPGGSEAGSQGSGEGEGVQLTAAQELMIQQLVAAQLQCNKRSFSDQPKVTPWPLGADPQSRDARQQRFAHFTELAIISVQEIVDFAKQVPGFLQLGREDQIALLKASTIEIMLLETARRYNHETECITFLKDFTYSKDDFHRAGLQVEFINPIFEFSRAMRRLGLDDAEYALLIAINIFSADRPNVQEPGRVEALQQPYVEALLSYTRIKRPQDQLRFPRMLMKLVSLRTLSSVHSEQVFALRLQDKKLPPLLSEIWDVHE
Chain of Transcription factor Sp1 (Homo sapiens) (P08047 whole entry, looked up, the tested form may be a part): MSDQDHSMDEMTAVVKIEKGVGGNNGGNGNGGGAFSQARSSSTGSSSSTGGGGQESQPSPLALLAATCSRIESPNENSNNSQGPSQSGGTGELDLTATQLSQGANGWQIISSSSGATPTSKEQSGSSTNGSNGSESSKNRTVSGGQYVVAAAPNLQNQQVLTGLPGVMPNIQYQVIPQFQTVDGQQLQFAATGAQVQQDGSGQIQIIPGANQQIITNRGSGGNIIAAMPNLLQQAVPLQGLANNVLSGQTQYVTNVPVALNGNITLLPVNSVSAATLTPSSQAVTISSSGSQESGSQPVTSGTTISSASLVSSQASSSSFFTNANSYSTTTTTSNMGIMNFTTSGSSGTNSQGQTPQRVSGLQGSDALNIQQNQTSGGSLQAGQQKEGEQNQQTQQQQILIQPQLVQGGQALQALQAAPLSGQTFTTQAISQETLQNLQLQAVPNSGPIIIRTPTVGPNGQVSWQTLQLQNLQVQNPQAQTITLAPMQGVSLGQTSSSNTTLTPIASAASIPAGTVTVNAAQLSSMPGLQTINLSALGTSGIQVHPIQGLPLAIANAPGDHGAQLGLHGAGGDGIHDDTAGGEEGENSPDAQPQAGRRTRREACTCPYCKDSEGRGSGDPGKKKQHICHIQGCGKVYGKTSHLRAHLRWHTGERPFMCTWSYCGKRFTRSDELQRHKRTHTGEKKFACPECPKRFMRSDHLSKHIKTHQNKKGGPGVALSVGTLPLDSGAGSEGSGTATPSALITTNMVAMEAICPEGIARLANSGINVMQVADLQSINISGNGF
Chain of X-box-binding protein 1 (Homo sapiens) (P17861 whole entry, looked up, the tested form may be a part): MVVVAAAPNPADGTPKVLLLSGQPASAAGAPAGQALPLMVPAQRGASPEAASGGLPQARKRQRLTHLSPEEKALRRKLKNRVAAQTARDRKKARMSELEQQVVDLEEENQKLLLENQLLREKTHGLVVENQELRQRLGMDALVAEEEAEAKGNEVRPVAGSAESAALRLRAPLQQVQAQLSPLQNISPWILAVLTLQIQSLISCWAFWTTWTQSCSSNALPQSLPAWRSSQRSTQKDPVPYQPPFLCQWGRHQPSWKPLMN
Chain of Glucocorticoid receptor (Homo sapiens) (P04150 whole entry, looked up): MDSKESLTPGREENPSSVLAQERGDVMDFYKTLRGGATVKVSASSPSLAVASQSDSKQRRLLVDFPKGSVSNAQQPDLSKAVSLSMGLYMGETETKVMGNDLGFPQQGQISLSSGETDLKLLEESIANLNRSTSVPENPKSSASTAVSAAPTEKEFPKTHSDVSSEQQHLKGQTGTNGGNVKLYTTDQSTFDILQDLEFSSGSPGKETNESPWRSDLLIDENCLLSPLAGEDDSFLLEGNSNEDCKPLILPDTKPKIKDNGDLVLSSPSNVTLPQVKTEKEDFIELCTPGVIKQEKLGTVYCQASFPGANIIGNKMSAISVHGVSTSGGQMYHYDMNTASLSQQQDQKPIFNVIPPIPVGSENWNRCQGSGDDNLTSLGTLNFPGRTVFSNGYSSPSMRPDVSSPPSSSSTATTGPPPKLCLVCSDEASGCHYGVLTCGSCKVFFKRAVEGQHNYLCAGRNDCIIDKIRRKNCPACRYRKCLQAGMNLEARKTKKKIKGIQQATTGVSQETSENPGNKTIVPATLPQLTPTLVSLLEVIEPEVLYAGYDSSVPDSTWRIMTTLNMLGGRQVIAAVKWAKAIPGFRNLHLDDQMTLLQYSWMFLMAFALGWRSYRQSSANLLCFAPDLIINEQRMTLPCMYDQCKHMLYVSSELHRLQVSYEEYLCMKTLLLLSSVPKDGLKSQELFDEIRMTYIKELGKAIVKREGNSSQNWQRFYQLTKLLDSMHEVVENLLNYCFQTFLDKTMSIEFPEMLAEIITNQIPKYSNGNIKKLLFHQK
Chain of Estrogen receptor (Homo sapiens) (P03372 whole entry, looked up, the tested form may be a part): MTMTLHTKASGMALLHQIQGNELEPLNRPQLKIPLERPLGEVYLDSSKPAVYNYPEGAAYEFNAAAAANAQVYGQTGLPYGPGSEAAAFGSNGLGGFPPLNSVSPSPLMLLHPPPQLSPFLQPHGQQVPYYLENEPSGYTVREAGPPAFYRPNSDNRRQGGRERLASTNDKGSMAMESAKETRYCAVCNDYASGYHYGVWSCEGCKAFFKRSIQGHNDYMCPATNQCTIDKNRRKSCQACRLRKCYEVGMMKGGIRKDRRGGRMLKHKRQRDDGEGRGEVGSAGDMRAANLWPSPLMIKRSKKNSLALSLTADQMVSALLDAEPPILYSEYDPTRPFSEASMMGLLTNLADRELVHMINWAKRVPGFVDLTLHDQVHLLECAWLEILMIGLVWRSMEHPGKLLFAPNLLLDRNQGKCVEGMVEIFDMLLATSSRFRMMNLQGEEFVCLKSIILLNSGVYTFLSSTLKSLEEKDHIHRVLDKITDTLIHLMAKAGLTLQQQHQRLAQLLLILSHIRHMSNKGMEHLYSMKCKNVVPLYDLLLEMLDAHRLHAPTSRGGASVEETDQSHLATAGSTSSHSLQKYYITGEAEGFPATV
Chain of Oxysterols receptor LXR-alpha (Homo sapiens) (Q13133 whole entry, looked up, the tested form may be a part): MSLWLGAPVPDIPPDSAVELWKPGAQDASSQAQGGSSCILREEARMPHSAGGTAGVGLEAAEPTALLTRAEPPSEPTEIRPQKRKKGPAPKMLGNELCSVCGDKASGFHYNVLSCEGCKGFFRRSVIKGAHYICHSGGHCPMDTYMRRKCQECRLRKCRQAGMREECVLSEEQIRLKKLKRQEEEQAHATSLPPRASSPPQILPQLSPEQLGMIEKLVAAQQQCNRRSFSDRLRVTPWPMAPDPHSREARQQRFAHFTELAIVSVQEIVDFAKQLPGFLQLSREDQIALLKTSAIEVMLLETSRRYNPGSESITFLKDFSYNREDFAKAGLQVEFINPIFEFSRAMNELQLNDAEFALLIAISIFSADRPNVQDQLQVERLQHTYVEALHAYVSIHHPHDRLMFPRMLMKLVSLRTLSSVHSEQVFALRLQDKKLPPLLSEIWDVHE

By AC50 is commonly meant the concentration giving half of the maximal activity seen. On to `O=[N+]([O-])c1ccc2c3c(cccc13)CC2`, for which the call in test [1], in test [2], in test [3], in test [4], in test [5] and in test [6] was inactive. Also, the compound was classed as inactive in test [7], in [10], in test [11], in [12] and in [13]. Also, the AC50 is 0.0823 µM (active) in test [8] and 11.5 µM (active) in test [9].
For the compound `COc1ccccc1OC`, the result in test [1], in test [2], in test [3], in test [4], in test [5] and in [6] was inactive. For the same compound, the call in [7], in [8], in test [9], in test [11], in [14] and in test [15] was inactive. Further, the outcome in test [16] was inactive.
On to `CCOP(=O)(CN(CCO)CCO)OCC`, for which the outcome in test [1], in test [2], in [3], in test [4], in test [5] and in [6] was inactive. For the same compound, the compound was classed as inactive in [7], in test [8], in test [9], in [11] and in test [16].
Consider `CCCCC(CC)CO[N+](=O)[O-]` (stereo unspecified), for which the compound was classed as inactive in [1], in test [2], in test [3], in test [4], in test [5] and in test [6]. Further, the outcome in test [7], in test [8], in test [11] and in [14] was inactive. Besides, the AC50 in test [9] is 143 µM (active).
With `O=C(O)C(F)(F)C(F)(F)C(F)(F)C(F)(F)C(F)(F)C(F)(F)F`, the compound was classed as inactive in test [1], in test [2], in [3], in [4], in test [5] and in [6]. Further, the call in [7], in test [8], in test [9], in [11], in [12] and in [13] was inactive. The compound was called inactive in [16].

For the origin of these results see PubChem BioAssay (EPA / NIEHS).
